Assay outcomes: PubChem BioAssay, Sanford-Burnham Center for Chemical Genomics
SKN-1 block: suppressors of acrylamide-induced Pgst-4::GFP reporter in worms, primary screen, SKN-1 inhibitor project, whole organism, uHTS, GFP/RFP fluorescence ratio, strain VP596 | C. elegans VP596 Pgst-4::GFP/RFP ratio, 24 h | inhibition, % at 21.8 µM | 360,000 tested, 0.49% active | AID 624304, 2012;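 active = interference check ratio from 0.5 to 1.5 plus GFP to RFP signal ratio inhibition reaching or exceeding a fixed threshold, cut at about 30% in these data, passing the limit was not always enough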
iPSC survival up: enhancers of single-cell hiPSC survival, primary screen, ATPlite luminescence; 100% = ROCK inhibitor wells, 0% = DMSO; survival enhancement, % at 20 µM; 360,000 tested, 0.044% active; in the data active = survival enhancement above about 18%;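 note: cells exposed to compounds for 16 hours before the ATP read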
H9c2 protect: cardioprotection against H2O2-induced cell death, primary screen, uHTS, H9c2 cells, ATPLite luminescence. H9c2 cardiomyocytes, H2O2 injury protection, 2 h. protection from H2O2 cell death, % at 20 µM. 360,000 tested, 0.63% active. AID 588492, 2011;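 active = compounds giving at least 50% protection of heart cells from peroxide-induced death in the single-dose screen, raw or plate-pattern-corrected value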
CRFBP-R2 agonist: agonists of CRF-BP/CRF-R2 complex, primary screen, cell-based, HEK293, calcium dye fluorescence, uHTS; calcium dye fluorescence (FLIPR); percent of saturating CRF peptide response; activation, % at 13.2 µM; CRF-binding protein / CRF receptor 2 complex (human); 350,000 tested, 0.46% active;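 active = activation of at least 50%, plus an integration ratio under a set limit after plate pattern correction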
CRFBP-R2 block: antagonists of CRF-BP/CRF-R2 complex, primary screen, cell-based, HEK293, calcium dye fluorescence, uHTS; inhibition, % at 11.8 µM; 350,000 tested, 0.59% active; CRF-induced calcium fluorescence;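 active = inhibition of the ligand-induced calcium signal above about 50% at the single tested concentration, limit read from the data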
H9c2 TAG inh: inhibitors of triacylglycerol accumulation, primary screen, cell-based, uHTS, fluorescence, H9c2 | H9c2 cells, Nile Red lipid (TAG) fluorescence; cells loaded with 200 µM oleic acid | inhibition, % at 12.5 µM | 230,000 tested, 0.66% active;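 active = pattern-corrected inhibition of lipid staining of at least 50% with the nuclear-stain viability signal not falling by more than 50%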
Of the large screens only hits and unclear results are named; the others gave an inactive call. Hits are enriched below; roughly 2.5% of the tested compounds scored in any of these assays.

CCN(CC)c1ccc(C(NC(=O)C(C)C)c2ccc3cccnc3c2O)cc1 (stereo unspecified)	none
COc1cccc(/C=N/NC(=O)CSCC(=O)Nc2ccccc2)c1O	H9c2 protect 55 (no result: H9c2 TAG inh)
O=C(c1ccc([N+](=O)[O-])cc1)N(Cc1ccccc1)Cc1ccccc1	CRFBP-R2 block 67.6
COCCN1C(=O)CN(S(C)(=O)=O)CC1(C)C(=O)Nc1c(C)cccc1C (stereo unspecified)	none (no result: iPSC survival up, H9c2 protect, CRFBP-R2 agonist, CRFBP-R2 block, H9c2 TAG inh)
CCOc1ccc(N2CC(NS(=O)(=O)c3cccs3)CC2=O)cc1 (stereo unspecified)	none
O=C(NCc1ccccc1)/C(=C\c1cccc([N+](=O)[O-])c1)NC(=O)c1ccco1	none
CN(C)CCCN(C(=O)CCc1ccccc1)c1nc2ccc(F)cc2s1	none (no result: H9c2 TAG inh)
Cc1ccc(-c2cc(C(=O)N/N=C/c3c(C)nn(-c4ccccc4)c3C)n[nH]2)s1	H9c2 protect 72.5 (no result: H9c2 TAG inh)
COc1ccc(C(=O)NC(=S)NNC(=O)c2ccco2)cc1	none (no result: H9c2 TAG inh)
O=C(COC(=O)CCc1ccc(S(=O)(=O)N2CCOCC2)cc1)Nc1ccccc1OC(F)F	CRFBP-R2 block 105
Cc1ccc(S(=O)(=O)N2Cc3ccccc3CC2C(=O)NC(C)(C)C)cc1 (stereo unspecified)	none
CC(C(=O)Nc1ccccc1-c1ccccc1)N1CCN(C(=O)c2ccccc2)CC1 (stereo unspecified)	none
c1ccc(Nc2nc(-c3cccs3)cs2)nc1	SKN-1 block 72
OC[C@@H]1CN(Cc2ccc3c(c2)OCO3)C[C@H](n2cnc3c(N4CCN(c5ccccc5)CC4)ncnc32)O1	none (no result: CRFBP-R2 agonist, CRFBP-R2 block)
c1csc(-c2nc(-c3ccc(-c4ccon4)s3)no2)c1	SKN-1 block 46.5
O=C(C1CCN(C2CCN(CC3CC=CCC3)CC2)CC1)N1CCOCC1 (stereo unspecified)	CRFBP-R2 block 86
Nc1c(-c2ccccc2)nc(Cl)nc1-c1ccccc1	none
COc1ccc(CNS(=O)(=O)NCc2ccccc2)cc1OC	CRFBP-R2 agonist 274.5 (no result: H9c2 TAG inh)
COc1ccc(NC(=O)c2cc(C3CCCCN3S(=O)(=O)c3ccccc3)on2)c(C)c1 (stereo unspecified)	none (no result: CRFBP-R2 agonist, CRFBP-R2 block)
CNC(=O)C[C@@H]1CC[C@@H]2[C@H](COC[C@H](O)CN2S(=O)(=O)c2ccccc2Cl)O1	none (no result: iPSC survival up, H9c2 protect, CRFBP-R2 agonist, CRFBP-R2 block, H9c2 TAG inh)
COc1ccccc1CCCNC(=O)C1CCC(=O)N(CCCN2CCCC2=O)C1 (stereo unspecified)	none (no result: H9c2 TAG inh)
COc1ccc2[nH]c(=O)c(-c3nnn(-c4ccc(F)cc4)n3)cc2c1	H9c2 protect 56
c1ccc(C(c2ccccc2)N2CCN(Cc3nc(-c4cnccn4)no3)CC2)cc1	none
Cc1oc(-c2ccccc2F)nc1CS(=O)(=O)CC(=O)N1CCN(c2ccccc2)CC1	none
C[C@]12CC[C@@H]3c4cc(O)c(O)cc4CC[C@H]3[C@@H]1CC[C@@H]2O	H9c2 protect 108.2
c1ccc(Nc2nc(-c3cccnc3)cs2)nc1	none
CC(=O)NC(Cc1ccc(C)cc1)C(=O)NC1CCN(c2ncccc2[N+](=O)[O-])CC1 (stereo unspecified)	CRFBP-R2 block 60 (no result: H9c2 TAG inh)
O=C(NCCCN1CCCCCC1)C1CC(=O)N(CCc2ccccc2)C1 (stereo unspecified)	iPSC survival up 19.2
Cc1nnc(SCC(=O)N/N=C/c2cn(-c3ccccc3)nc2-c2ccccc2)n1-c1ccccc1	H9c2 protect 54 (no result: H9c2 TAG inh)
COC(=O)c1c(C)[nH]c(C(=O)COc2ccc3ccc(=O)oc3c2)c1C	H9c2 protect 81
CCOC(=O)c1cc2c(ccc3ccccc32)oc1=O	none
CC(C)C(=O)NC(c1ccco1)c1ccc2cccnc2c1O (stereo unspecified)	H9c2 TAG inh 72
C=CCN1C(=O)CS/C1=N\S(=O)(=O)c1ccc(Cl)cc1	none (no result: H9c2 TAG inh)
COC(=O)CCCC1=CC2=CC(=O)C(C)(OC(=O)CCc3ccccc3)C(=O)C2=CO1 (stereo unspecified)	SKN-1 block 33 (no result: H9c2 TAG inh)
CCOc1ccc(S(=O)(=O)Nc2nc3ccccc3nc2Nc2ccc(N3CCOCC3)cc2)cc1	CRFBP-R2 agonist 77 (no result: H9c2 TAG inh)
COc1ccc(-c2cccc(NC(=O)c3cccs3)c2)nn1	none
CCOc1cc(OCC)cc(C(=O)N2CCC[C@H]2C(=O)N2CCC[C@H]2C(=O)N[C@@H](C)c2ccccc2)c1	none (no result: H9c2 protect, CRFBP-R2 agonist, CRFBP-R2 block, H9c2 TAG inh)
CCc1nc2ccc(C(=O)N(C)Cc3ccco3)cn2c1N(CC)C(=O)NCCc1ccccc1	none (no result: CRFBP-R2 agonist, CRFBP-R2 block)
O=C1c2ccc(Cl)cc2S(=O)(=O)c2cccc(C(=O)N3CCN(c4ncc(Br)cn4)CC3)c21	none
COc1cc2c(cc1OC)n(CC(=O)NC1CCCCCC1)n1c(C)cc(=O)nc21	none (no result: H9c2 TAG inh)
Cc1nn(-c2cccc([N+](=O)[O-])c2)c(N)c1-c1ccccc1	CRFBP-R2 block 57
CCC(=O)N1CCC1(C)C(=O)Nc1ncc(C)s1 (stereo unspecified)	none (no result: CRFBP-R2 agonist, CRFBP-R2 block)
COCCCNC1=C(Cl)C(=O)c2ccccc2C1=O	none
COc1ccc(CN2C(=O)CSCC2(C)C(=O)NCc2ccccc2)cc1OC (stereo unspecified)	none (no result: iPSC survival up, H9c2 protect, CRFBP-R2 agonist, CRFBP-R2 block, H9c2 TAG inh)
CCOc1cccc(CN2CCCC(N3CCc4cc(OC)c(OC)cc4C3)C2)c1O (stereo unspecified)	none
O=S(=O)(Nc1ccc(-c2csc(-c3ccccc3)n2)cc1)c1ccc(F)cc1	none
CSc1sc(C(=O)NN)c2c1C1(CCC2)SCCS1	none
CCN(CC)CCC(c1cc(OC)c(OC)c(OC)c1)c1c(OC)cc(OC)c2ccc(=O)oc12 (stereo unspecified)	none
O=C(N/N=C/c1ccc(O)c(O)c1)c1cc(-c2ccccc2)nc2ccccc12	H9c2 protect 61
O=C(NCCOC(=O)C1COc2ccccc2O1)c1cccnc1 (stereo unspecified)	CRFBP-R2 agonist 64.2
CCSc1nnc(NC(=O)C2Cc3ccccc3CN2S(=O)(=O)CC)s1 (stereo unspecified)	H9c2 protect 63.8 (no result: H9c2 TAG inh)
O=C(Nc1ccc(C#Cc2ccccc2)cc1)C1CC1	SKN-1 block 47
COc1ccc(-n2c(O)c(/C=N/NS(=O)(=O)c3cc(C)ccc3C)c3ccccc3c2=O)cc1OC	CRFBP-R2 agonist 111 (no result: H9c2 TAG inh)
Cc1c(CCC(=O)NCCC(=O)O)c(=O)oc2c(C)c3oc4c(c3cc12)CCCC4	none (no result: H9c2 TAG inh)
O=C(Nc1nnc(-c2ccccc2Cl)o1)c1nc2ccccc2s1	CRFBP-R2 agonist 139.6
Brc1ccccc1-c1nnc(CSc2nnnn2-c2ccccc2)o1	CRFBP-R2 block 111.5 (no result: H9c2 TAG inh)
CCOc1cc(NC(=O)C2CC2)c(OCC)cc1NC(=O)c1ccccn1	H9c2 protect 53
O=C(N/N=C/c1cccc(O)c1)c1cc(-c2ccc3c(c2)OCO3)n[nH]1	H9c2 protect 76
Fc1ccc(N=c2ssnc2Cl)c(F)c1	CRFBP-R2 agonist 69.8
